Assay outcomes deposited in PubChem BioAssay by National Center for Advancing Translational Sciences (NCATS).
ALOX12 inh: Primary qHTS assay for inhibitors of human arachidonate 12S-lipoxygenase (ALOX12): Round 2; actives 1.1% (n = 580,000); Potency, µM (series often up to 108 µM), for inactives: at the highest dose activity change, negative = inhibition, actives largely listed as inhibitors; purified 12hLO, xylenol orange hydroperoxide absorbance; Polyunsaturated fatty acid lipoxygenase ALOX12 (Homo sapiens), P18054; also: potency is read from the fitted curve at half-maximal effect
Target sequence (P18054 whole entry, looked up): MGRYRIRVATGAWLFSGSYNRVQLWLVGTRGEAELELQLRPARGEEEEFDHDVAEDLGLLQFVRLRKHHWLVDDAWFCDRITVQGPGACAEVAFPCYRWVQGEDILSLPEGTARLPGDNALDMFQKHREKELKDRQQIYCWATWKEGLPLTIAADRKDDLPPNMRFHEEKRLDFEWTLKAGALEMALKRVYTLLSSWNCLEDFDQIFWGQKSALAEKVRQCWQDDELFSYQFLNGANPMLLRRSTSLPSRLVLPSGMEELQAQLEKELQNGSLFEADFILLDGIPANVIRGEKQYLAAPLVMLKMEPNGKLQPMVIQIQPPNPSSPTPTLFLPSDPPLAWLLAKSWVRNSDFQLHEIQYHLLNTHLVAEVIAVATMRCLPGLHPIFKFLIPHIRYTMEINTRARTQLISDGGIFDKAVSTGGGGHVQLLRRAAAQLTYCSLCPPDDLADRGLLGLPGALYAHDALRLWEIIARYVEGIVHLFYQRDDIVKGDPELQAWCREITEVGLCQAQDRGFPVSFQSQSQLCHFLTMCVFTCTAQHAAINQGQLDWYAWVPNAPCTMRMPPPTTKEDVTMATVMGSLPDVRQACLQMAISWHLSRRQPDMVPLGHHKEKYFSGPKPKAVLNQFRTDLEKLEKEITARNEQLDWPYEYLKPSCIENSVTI
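Purified human 12hLO (150 nM final) in 25 mM Hepes, 0.01% Triton X-100, pH 7.0 was preincubated 15 min at room temperature with compound. Then 40 uM arachidonic acid was added, 30 min. Hydroperoxide was read by Fe-XO absorbance ratio 573/405 nm.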
DT40 TDP1 CPT: qHTS for Inhibitors of human tyrosyl-DNA phosphodiesterase 1 (TDP1): qHTS in cells in presence of CPT | Potency, µM (doses to about 46.2 µM), inactives show top-dose activity change, negative = growth inhibition, usual class: inhibitors | chicken DT40 Tdp1-/-;hTDP1 cells + 20 nM CPT, ATP luminescence, 48 h | actives 12% (n = 420,000); also: potency is read from the fitted curve at half-maximal effect; nearly all actives have a fitted effect of over 55% in size
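Cell growth measured by CellTiter-Glo luminescence after a minimum 48 h, 37 C compound exposure with 20 nM CPT in Tdp1-knockout DT40 cells stably expressing hTDP1, seeded 400/well; qHTS titration format.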
HT1080 IDH1KD tx: qHTS for induction of synthetic lethality in tumor cells producing 2HG: qHTS for the HT-1080-IDH1KD cell line | HT-1080 IDH1 knockdown viability, ATP luminescence, 48 h | Potency, µM (titrated, usually from 46.1 µM), inactives show at the highest dose activity, negative = toxicity, usual class: cytotoxic | actives 2% (n = 360,000) | AID 686971, 2013;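 also: potency is read from the fitted curve at half-maximal effect; 0% = DMSO wells and -100% = cell-free medium wells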
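Cytotoxicity counter-line: IDH1KD HT-1080, 48 h, CellTiter-Glo. Curves classed by r2, magnitude and activity.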
DT40 TDP1 no CPT: qHTS for Inhibitors of human tyrosyl-DNA phosphodiesterase 1 (TDP1): qHTS in cells in absence of CPT. DT40 Tdp1-/- hTDP1 cells, no CPT, ATP luminescence, 48 h. Potency, µM (top dose mostly 46.2 µM), for the others: at the highest dose activity change, negative = growth inhibition, most hits filed as inhibitors. actives 15% (n = 420,000); also: potency is read from the fitted curve at half-maximal effect; nearly all actives have a fitted effect of over 55% in size
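A cellular qHTS used chicken DT40 cells lacking endogenous Tdp1 but carrying stably transfected human TDP1. Compounds were applied without camptothecin, and cell growth kinetics were judged by ATP-dependent luminescence after ≥48 hr.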
HT1080NT lethal: qHTS for induction of synthetic lethality in tumor cells producing 2HG: qHTS for the HT-1080-NT fibrosarcoma cell line; HT-1080-NT fibrosarcoma viability, CellTiter-Glo ATP luminescence, 48 h; Potency, µM (series often up to 46.1 µM), without a hit: at the highest dose activity, negative = less viability, most hits filed as cytotoxic; actives 1.6% (n = 360,000); AID 686970, 2013;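 also: NT is the 2HG producing partner of a matched IDH1 knockdown line; potency is read from the fitted curve at half-maximal effect; 0% = DMSO-treated cells and -100% = media-only wells without cells; nearly all actives have a fitted effect of over 55% in size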
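Viability by CellTiter-Glo luminescence after 48 h compound exposure at 37C of HT-1080-NT cells (750/well, RPMI, 5% FBS). % activity scaled between DMSO wells and medium-only wells, then curve-fitted and categorized by curve class.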
IL1B secr inh: qHTS for Inhibitors of Inflammasome Signaling: IL-1-beta AlphaLISA Primary Screen; actives 4.7% (n = 360,000); THP-1 LPS/ATP IL-1B secretion, AlphaLISA, 16 h; hits give low values; activity change, % at 57.5 µM; in the data active = activity change below about -50%; inconclusive = mostly about -30% to -49%
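Secreted IL-1B measured by AlphaLISA bead assay after 16 h compound exposure of THP-1 cells; compounds (final up to 57.5 uM) added 1 h before LPS (250 ng/mL) and ATP (1.25 mM) stimulation; lower signal means less secretion.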
An asterisk follows results filed as active; ? = inconclusive; / = no result given; ! = not confirmed by another sample; [ ] = remark or other dose. Many of the other results were omitted from the sample, so hits are more common in it than they were. Unless noted, calls follow the shape of the dose curve; as a rule, active = well fitted curve in the direction sought with a large enough effect; inconclusive = small, poorly fitted or top-dose-only effect, or another doubt; inactive = no such curve, though single readings can be large; an effect the other way counts as inactive or inconclusive. Unless noted, % is scaled to controls: 0 for no effect and ±100 for the full control effect.

SMILES	ALOX12 inh	DT40 TDP1 CPT	HT1080 IDH1KD tx	DT40 TDP1 no CPT	HT1080NT lethal	IL1B secr inh
Cc1ccc(-c2csc(Nc3ccc(C(=O)O)cc3)[n+]2Cc2ccccc2)cc1	-4%	-24%	-4%	?	-23%	-11
CN1OC[C@@H]2CN(C(=S)NCCc3ccccc3)[C@H](c3ccccc3Br)C[C@@H]21	41%	?	?	16µM*	-17%	-25
O=C1/C(=C/c2ccco2)CCC1C1CCCC1 (configuration not stated)	-16%	-12%	12%	-4%	?	-4
COc1ccc(C(=O)CCN2CCN(c3ccccc3F)CC2)cc1	-9%	4.6µM*	?	3.7µM*	?	0
N=C1C(c2nc3ccccc3c(=O)[nH]2)=C(O)CN1CCc1ccccc1	/	2.6µM*	17%	6.5µM*	27%	-12
COc1ccc(Cl)cc1C(=O)N1CCC(Oc2ncccc2C(=O)N2CCCCC2)C1 (configuration not stated)	-2%	/	/	/	/	/
CCOC(=O)c1ccccc1NC(=O)CSc1ncnc2c(-c3ccccc3)c[nH]c12	-10%	/	/	/	/	/
O=C(NCC(=O)N1CCCC1c1ccccc1)c1ccc(F)cc1 (configuration not stated)	6%	/	/	/	/	/
CC(C(=O)N/N=C/c1ccc(N(C)C)c(Br)c1)N(c1ccccc1)S(C)(=O)=O (configuration not stated)	86%	?	4%[9.24 µM]	9.2µM*	-12%	-7
CCc1ccc(C(=O)CN2C(=O)NC3(CCCCCC3)C2=O)cc1	?	?	-14%	23µM*	-6%	-27
C[C@H]1CN([C@@H](C)CO)C(=O)c2cc(/C=C/c3ccccc3)cnc2O[C@H]1CN(C)C(=O)c1cccc(F)c1	?	?	-6%	23µM*	-3%	-18
Cc1cccnc1C(C)NC(=O)C1(Oc2ccc(Cl)cc2)CCNCC1 (configuration not stated)	56%	/	/	/	/	/
CCCNC(=O)N1CCN(C(c2ccccc2)c2ccccc2)CC1	-6%	-25%	-2%	-27%	-2%	-26
CCOC(=O)N/N=C(/C)c1ccc([N+](=O)[O-])o1	7%[57.4 µM]	/	/	/	/	/
Clc1ccccc1C1=Nn2c(nnc2-c2ccncc2)SC1	-15%	6.5µM*	-10%	10µM*	-29%	-86*
NC(=O)CC(NC(=O)c1ccccc1)c1ccc(N2CCCCCC2)c([N+](=O)[O-])c1 (configuration not stated)	-5%	?	-1%	12µM*	-20%	12
O=C(Nc1cccc2ncccc12)C1CCCCC1	1%	/	/	/	/	/
CSc1ccc(/C=C2\C=Cc3ccc([N+](=O)[O-])cc32)cc1	/	?	/	11µM*	/	/
c1ccc(Cc2nn3c(Cn4nnc5ccccc54)nnc3s2)cc1	56µM*	?	-16%	-25%	-21%	-5
COc1cc2oc(=O)c(CC(=O)N(C)C3CCS(=O)(=O)C3)c(C)c2cc1Cl (configuration not stated)	-44%	/	/	/	/	/
CCC(C(=O)O)N1C(=O)/C(=C/C(C)=C/c2ccccc2)SC1=S (configuration not stated)	?	5%	-13%	-2%	-7%	-6
Cc1ccc(-n2ncc(C(=O)NCc3ccco3)c2C2CCN(C(=O)OC(C)(C)C)CC2)cc1C	-4%	16µM*	/	?	/	/
CCOCCCNc1oc(-c2ccc(S(=O)(=O)N3CCOCC3)cc2)nc1C#N	17%	/	/	/	/	/
COc1ccc(-c2oc3ncnc(NCCN4CCOCC4)c3c2-c2ccc(OC)cc2)cc1	/	?	-1%	15µM*	1%	18
COc1ccc(Nc2nnc(SCC(=O)N(CC(C)C)C3CCS(=O)(=O)C3)s2)cc1 (configuration not stated)	?	?	-8%	18µM*	-18%	-20
SMILES	ALOX12 inh	DT40 TDP1 CPT	HT1080 IDH1KD tx	DT40 TDP1 no CPT	HT1080NT lethal	IL1B secr inh
O=C(Nc1ccc(Cl)cc1)Nc1ccc2c(c1)OCO2	470%	-27%	-1%	-14%	-1%	-15
COC(=O)CC1C(C)(C)C(OC(C)=O)C2[C@H](OC(C)=O)[C@]34O[C@]2(O)[C@]1(C)C3CC[C@]1(C)C4=CC(=O)OC1c1ccoc1 (some centres not stated)	/	?	/	16µM*	/	/
CCOc1ccc(-c2csc3ncn(-c4ccc(OC)cc4)c(=O)c23)cc1	3%	?	-21%	16µM*	-15%	?
O=C(c1cccnc1OC1CCN(S(=O)(=O)c2ccccc2F)C1)N1CCOCC1 (configuration not stated)	25%	/	/	/	/	/
CC(C)N1C[C@H](C(=O)NCc2ccc(F)cc2F)[C@H](C(=O)O)C1	26%	/	/	/	/	/
Cc1ccc(NC(=O)c2nnn(-c3ccc4c(c3)OCCO4)c2N)cc1	20%	?	-21%	?	-21%	-90*
CCCCC[C@H](C)N1C[C@@H](COCc2ccccc2)Oc2cc(N3CCC[C@H]3COC)ccc2S1(=O)=O	?	?	-15%	18µM*	-3%	0
CCOC(=O)C1=C(CN(C)Cc2ccccc2)NC(=O)NC1c1ccc(OC(C)C)cc1 (configuration not stated)	-9%	16µM*	/	16µM*	/	/
S=C(NCc1ccc(Cl)cc1)Nc1ccc(Cl)cc1Cl	1%	-14%	-6%	?	-17%	-1
COc1cccc(CNC(=O)COC(=O)c2cc([N+](=O)[O-])ccc2N2CCCC2)c1	86%	16µM*	-7%	23µM*	-3%	?
O=C(c1cc(F)ccc1F)N1CCC(n2cc(-c3nc(-c4ccccc4)no3)nn2)C1 (configuration not stated)	-10%	/	/	/	/	/
